Consider 23 targets from the supplement of paper PMC10849652.

Of roughly 8,800 targets only a part is listed; those with a hit were picked by preference. About 0.5% of all pairs of compound and target were hits. Values without a mark were called inactive.

Chain of UniProt P09884 (P09884 whole entry, looked up): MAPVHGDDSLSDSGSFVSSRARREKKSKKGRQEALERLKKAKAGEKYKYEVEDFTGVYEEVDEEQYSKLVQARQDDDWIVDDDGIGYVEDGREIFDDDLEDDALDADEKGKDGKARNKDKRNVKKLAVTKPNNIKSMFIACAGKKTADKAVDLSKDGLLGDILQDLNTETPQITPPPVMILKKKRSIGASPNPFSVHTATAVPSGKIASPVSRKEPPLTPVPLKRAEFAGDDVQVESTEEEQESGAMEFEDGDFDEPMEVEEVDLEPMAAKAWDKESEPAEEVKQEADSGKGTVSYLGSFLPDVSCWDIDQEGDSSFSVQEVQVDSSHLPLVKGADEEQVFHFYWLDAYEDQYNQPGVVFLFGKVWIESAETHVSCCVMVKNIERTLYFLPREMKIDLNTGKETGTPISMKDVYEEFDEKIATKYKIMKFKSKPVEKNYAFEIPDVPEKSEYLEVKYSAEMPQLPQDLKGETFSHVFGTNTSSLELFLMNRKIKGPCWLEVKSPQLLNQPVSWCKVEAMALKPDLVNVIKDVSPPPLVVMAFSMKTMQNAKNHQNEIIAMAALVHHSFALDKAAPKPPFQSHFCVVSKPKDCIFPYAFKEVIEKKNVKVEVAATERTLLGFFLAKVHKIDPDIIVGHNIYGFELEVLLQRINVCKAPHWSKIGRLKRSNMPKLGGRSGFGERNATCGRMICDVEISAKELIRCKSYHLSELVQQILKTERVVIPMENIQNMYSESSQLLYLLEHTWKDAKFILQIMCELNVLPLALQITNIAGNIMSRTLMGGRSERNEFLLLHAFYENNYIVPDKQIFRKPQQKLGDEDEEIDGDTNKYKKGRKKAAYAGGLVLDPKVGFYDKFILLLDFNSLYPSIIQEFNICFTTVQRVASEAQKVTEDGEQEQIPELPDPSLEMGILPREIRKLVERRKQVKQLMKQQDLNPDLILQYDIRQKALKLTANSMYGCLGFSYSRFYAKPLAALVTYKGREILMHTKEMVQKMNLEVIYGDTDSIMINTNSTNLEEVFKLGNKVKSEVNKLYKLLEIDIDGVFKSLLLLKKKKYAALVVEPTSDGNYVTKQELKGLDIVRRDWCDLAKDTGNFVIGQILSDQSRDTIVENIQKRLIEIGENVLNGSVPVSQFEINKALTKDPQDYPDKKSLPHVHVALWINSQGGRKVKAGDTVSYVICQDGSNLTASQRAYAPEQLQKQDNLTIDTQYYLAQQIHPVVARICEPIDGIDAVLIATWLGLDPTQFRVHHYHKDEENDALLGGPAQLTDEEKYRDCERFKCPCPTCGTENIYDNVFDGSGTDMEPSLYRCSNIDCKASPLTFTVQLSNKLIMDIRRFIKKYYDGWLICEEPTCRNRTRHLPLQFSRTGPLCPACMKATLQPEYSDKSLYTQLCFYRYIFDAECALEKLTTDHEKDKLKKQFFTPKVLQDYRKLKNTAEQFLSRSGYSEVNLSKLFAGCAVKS
Chain of UniProt P41219 (P41219 whole entry, looked up): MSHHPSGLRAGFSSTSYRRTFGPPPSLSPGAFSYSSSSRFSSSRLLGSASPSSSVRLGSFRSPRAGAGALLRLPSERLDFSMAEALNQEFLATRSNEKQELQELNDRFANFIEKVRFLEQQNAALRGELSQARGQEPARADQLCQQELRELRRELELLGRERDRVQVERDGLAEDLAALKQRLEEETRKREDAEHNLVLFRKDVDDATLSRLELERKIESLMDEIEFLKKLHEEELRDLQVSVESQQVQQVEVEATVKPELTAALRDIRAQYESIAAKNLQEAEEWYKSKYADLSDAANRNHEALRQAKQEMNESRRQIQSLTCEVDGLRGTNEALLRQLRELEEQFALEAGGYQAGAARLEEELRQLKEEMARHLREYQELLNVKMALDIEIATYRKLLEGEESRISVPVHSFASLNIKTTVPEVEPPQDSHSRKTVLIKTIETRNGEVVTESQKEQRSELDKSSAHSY
Chain of UniProt Q12972 (Q12972 whole entry, looked up): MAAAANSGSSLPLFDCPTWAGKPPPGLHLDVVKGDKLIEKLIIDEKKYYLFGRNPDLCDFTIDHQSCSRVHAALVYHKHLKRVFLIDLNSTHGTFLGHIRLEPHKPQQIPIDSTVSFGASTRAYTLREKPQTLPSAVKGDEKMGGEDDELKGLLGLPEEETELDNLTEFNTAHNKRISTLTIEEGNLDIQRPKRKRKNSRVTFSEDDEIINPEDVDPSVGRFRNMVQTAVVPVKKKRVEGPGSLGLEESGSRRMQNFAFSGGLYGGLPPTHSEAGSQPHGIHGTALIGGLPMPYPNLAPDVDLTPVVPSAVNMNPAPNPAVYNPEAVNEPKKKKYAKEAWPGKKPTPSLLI
Chain of UniProt Q9H7Z7 (Q9H7Z7 whole entry, looked up): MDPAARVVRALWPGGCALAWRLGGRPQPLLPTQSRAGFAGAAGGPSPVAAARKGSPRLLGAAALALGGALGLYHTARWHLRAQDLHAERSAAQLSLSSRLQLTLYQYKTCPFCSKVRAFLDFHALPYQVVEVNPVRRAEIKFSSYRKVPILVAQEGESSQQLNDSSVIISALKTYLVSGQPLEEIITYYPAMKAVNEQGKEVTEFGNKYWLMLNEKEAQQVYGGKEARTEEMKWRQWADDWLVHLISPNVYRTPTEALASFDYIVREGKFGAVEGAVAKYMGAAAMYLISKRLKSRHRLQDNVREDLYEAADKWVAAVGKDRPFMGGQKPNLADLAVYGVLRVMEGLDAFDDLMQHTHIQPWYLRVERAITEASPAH
Chain of UniProt P49642 (P49642 whole entry, looked up): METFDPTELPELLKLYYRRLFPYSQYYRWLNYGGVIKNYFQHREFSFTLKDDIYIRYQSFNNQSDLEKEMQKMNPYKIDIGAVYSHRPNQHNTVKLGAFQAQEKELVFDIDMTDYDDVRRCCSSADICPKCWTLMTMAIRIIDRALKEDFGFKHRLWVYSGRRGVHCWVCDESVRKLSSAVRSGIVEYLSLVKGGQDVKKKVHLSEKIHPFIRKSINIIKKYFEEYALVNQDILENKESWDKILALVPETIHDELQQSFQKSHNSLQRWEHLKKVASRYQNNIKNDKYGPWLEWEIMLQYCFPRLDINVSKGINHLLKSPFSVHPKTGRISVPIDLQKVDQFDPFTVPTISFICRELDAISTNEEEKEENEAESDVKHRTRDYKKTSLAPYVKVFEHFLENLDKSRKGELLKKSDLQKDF
Chain of UniProt Q8WUM4 (Q8WUM4 whole entry, looked up): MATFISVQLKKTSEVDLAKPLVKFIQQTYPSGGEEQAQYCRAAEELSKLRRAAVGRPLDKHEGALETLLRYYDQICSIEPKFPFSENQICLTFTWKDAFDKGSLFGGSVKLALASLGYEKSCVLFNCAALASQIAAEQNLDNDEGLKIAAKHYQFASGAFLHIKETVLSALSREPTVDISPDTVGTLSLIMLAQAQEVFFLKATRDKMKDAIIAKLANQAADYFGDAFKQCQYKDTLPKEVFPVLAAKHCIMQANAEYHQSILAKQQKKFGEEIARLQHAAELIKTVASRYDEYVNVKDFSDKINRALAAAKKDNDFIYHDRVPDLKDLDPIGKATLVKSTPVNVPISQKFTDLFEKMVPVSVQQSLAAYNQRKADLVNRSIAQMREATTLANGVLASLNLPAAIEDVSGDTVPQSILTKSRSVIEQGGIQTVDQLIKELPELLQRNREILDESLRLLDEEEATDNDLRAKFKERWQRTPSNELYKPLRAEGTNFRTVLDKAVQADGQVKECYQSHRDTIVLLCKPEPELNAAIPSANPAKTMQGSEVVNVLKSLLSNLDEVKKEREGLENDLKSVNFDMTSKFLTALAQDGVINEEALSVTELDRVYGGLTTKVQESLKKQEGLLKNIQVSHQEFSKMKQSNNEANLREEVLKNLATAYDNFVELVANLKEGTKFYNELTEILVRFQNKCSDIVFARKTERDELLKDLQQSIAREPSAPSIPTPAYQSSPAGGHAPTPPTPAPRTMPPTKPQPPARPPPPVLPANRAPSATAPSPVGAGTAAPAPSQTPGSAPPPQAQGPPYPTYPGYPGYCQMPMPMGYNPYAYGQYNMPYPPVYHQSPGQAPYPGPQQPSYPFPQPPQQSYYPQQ
Chain of UniProt Q96I23 (Q96I23 whole entry, looked up): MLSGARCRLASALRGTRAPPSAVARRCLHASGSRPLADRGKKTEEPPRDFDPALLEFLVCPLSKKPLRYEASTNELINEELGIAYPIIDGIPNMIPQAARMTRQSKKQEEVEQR
Chain of UniProt P15735 (P15735 whole entry, looked up): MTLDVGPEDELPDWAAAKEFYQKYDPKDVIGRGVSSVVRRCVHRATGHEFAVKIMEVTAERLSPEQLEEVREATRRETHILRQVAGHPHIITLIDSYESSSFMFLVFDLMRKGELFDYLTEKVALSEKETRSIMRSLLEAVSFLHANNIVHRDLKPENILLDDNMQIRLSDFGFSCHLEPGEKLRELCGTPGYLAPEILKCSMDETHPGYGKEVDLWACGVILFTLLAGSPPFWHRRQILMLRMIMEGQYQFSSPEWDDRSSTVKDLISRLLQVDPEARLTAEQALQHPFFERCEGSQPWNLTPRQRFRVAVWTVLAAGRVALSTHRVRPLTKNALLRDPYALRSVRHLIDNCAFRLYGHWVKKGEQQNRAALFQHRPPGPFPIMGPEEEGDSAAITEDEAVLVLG
Chain of UniProt Q99541 (Q99541 whole entry, looked up): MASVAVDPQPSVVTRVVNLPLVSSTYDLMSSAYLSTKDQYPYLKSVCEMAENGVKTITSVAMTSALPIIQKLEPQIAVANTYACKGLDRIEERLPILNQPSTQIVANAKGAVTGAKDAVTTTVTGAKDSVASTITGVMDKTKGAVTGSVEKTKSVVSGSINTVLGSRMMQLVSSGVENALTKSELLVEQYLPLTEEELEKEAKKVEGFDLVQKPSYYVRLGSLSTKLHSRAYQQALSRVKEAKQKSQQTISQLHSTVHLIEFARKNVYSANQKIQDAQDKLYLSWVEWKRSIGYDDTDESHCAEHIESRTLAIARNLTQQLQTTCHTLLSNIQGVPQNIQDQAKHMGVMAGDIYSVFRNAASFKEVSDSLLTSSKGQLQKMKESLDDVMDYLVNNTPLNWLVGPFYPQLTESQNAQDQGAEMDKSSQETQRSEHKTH

Compound in this experiment: CNc1nc(-c2ccc3c(N)n[nH]c3c2)cc(N2C[C@@H](C(=O)NC3CCCCC3)CC[C@H]2C)n1
The experiment in a line: log2 fold change, soluble protein after heating vs DMSO (PISA); higher = thermal stabilisation; K562 lysate, 10 uM; active = over 0.2 and 3.5 SD of the protein, either way, in both replicates (recomputed). An outline of the steps:
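Following dounce homogenisation of K562 pellets in PBS pH 7.4 with 1 mM MgCl2, crude extract at 1 mg/mL protein was incubated for 30 min with 10 μM compound. Aliquots were then heated for 3 min over 48°C-58°C and pooled, NP-40 was added to 0.5% at 4°C, and soluble protein was recovered as the supernatant at 21,000xg for 90 min. Channel-sum-equalised TMTpro 16plex LC-MS/MS quantified this protein. Each value, from duplicates, is a log-two fold change in thermal stability relative to solvent controls.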
Regarding PDCD10 (UniProt Q9BUL8), the log2 fold change was -0.005.

As to PGPEP1 (UniProt Q9NXJ5), the log2 fold change is -0.055.

On to PRIM1 (UniProt P49642), for which the log2 fold change was 0.033.

On to PPP1R8 (UniProt Q12972), for which the log2 fold change was 0.044.

For the target PELO (UniProt Q9BRX2), the log2 fold change was -0.043.

Take PDCD6IP isoform 2 (UniProt Q8WUM4): the log2 fold change is -0.02.

With PTGES2 (UniProt Q9H7Z7), the log2 fold change was 0.322.

As for PYURF (UniProt Q96I23), the log2 fold change is 0.019.

On to PMPCA (UniProt Q10713), for which the log2 fold change was -0.004.

As for POLA1 (UniProt P09884), the log2 fold change was -0.004.

PHKG2 (UniProt P15735): the log2 fold change was 0.033.

Consider PRKACB isoform 2 (UniProt P22694), for which the log2 fold change is 0.118.

As to POLB (UniProt P06746), the log2 fold change was -0.033.

Consider PTPN1 (UniProt P18031), for which the log2 fold change is -0.033.

For PRPH isoform 2 (UniProt P41219), the log2 fold change is -0.133.

For the target PKN1 isoform 2 (UniProt Q16512), the log2 fold change is -0.003.

Consider PPP4R2 (UniProt Q9NY27), for which the log2 fold change was 0.014.

Take PEF1 (UniProt Q9UBV8): the log2 fold change was 0.029.

With PXMP4 (UniProt Q9Y6I8), the log2 fold change was 0.736 (active).

For POLR3E (UniProt Q9NVU0), the log2 fold change was 0.009.

In the case of PRKRA (UniProt O75569), the log2 fold change was -0.009.

For the target PTK2 (UniProt Q05397), the log2 fold change is -0.055.

PLIN2 (UniProt Q99541): the log2 fold change was 0.002.
